Measurements as given in PubChem BioAssay AID1159580 (chemical genetic matrix, 2015).
Hit rate of the full screen: of about 5,500 compounds, about 2,000 (36%) were called active. Not shown: some 18% with an inconclusive outcome. Cut-off read from the data, not from the text of the source: active = normalized growth mostly below about 0.91 (no sharp cut-off); inconclusive = no clear call, values can overlap the other calls; inactive = mostly above about 0.92. This is one part of the list.

Experiment: chemical genetic growth profiling, strain panel (AID 1159580);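 note: tested at 20 µM; growth read once vehicle control cultures reached saturation at 30 °C; 1 = growth at the plate median or of vehicle wells; lower values mean less growth of the strain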
Conditions: S. cerevisiae deletion strains, growth OD

Measured: normalized growth

CC[C@H](CO)Nc1nc(NCc2ccccc2)c2ncn(C(C)C)c2n1
inactive: locus YAL013W, strain DEP1, hits give low values 1.01 | locus YAL040C, strain CLN3, hits give low values 0.992 | locus YCL061C, strain MRC1 (second series), hits give low values 1 | locus YDR150W, strain NUM1, hits give low values 0.992 | locus YDR363W, strain ESC2, hits give low values 0.991 | locus YER002W, strain NOP16, hits give low values 1.03 | locus YGR078C, strain PAC10, hits give low values 0.995 | locus YGR229C, strain SMI1, hits give low values 1.04 | locus YMR307W, strain GAS1, hits give low values 0.967 | locus YNL128W, strain TEP1, hits give low values 1.03 | locus YNL153C, strain GIM3, hits give low values 1 | locus YNL175C, strain NOP13, hits give low values 1 | locus YNL197C, strain WHI3, hits give low values 1 | locus YNL224C, strain SQS1, hits give low values 1.01 | locus YNL322C, strain KRE1, hits give low values 1.02 | locus YOR083W, strain WHI5 (second series), hits give low values 1.01 | locus YPL241C, strain CIN2, hits give low values 0.997
